From PubChem BioAssay
Pf apPOL block: Pf-apPOL DNA polymerase inhibition; inhibition, % at 10 µM; Recombinant Pf-apPOL, molecular beacon fluorescence, 1.5 h; actives 0.25% (n = 210,000)
mHTT-CaM PPI inh: disrupts binding of mutant huntingtin to calmodulin. P42858. AlphaScreen His-mHTT/GST-CaM binding, luminescence. inhibition, % at 15 µM. actives 3.6% (n = 190,000). AID 1671202;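 also: 0% = both proteins with DMSO and 100% = one protein alone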
Active calls of the source: *; . = no result shown; ! = not confirmed by another sample. This is a sample that favours compounds with a hit; in the whole collection about 3.5% have one here. Rule as the data show it: active = inhibition above about 50%; inactive = the rest.

SMILES	Pf apPOL block	mHTT-CaM PPI inh
CCc1ccc(N2C=NS(=O)(=O)c3cccnc32)cc1	-4.2	-1.4
CCC(C)NCC(O)COc1ccccc1OC (stereo unspecified)	-7.2	-7.1
Cn1nc(C(=O)NCc2ccccc2)c2c1CCN(C(=O)c1cccc(Cl)c1)C2	-10.6	81.4*
Oc1oc(-c2ccc(Cl)cc2)nc1C=Nc1ccc(Br)cn1	-3.7	-3.0
Cc1ccc(CCNC(=O)c2cc(-c3cccnc3)nc3ccccc23)cc1	-16.5	34.0
COc1ccc(OC)c(C2CC(=O)C(C(C)C)C(c3cc(OC)ccc3OC)N2)c1 (stereo unspecified)	-16.4	9.0
CC1CC[N+](C)(CC(O)COc2ccc(C34CC5CC(CC(C5)C3)C4)cc2)CC1 (stereo unspecified)	-0.6	-8.9
Cc1ccc([C@H]2C[C@@H](O)[C@H](n3cc(COC(=O)c4ccccc4)nn3)CN2Cc2cccs2)cc1	2.5	0.7
Cc1nc(-c2ccc(F)cc2)sc1C(=O)N1CCC(CC(=O)N2CCCC2)CC1	-1.2	20.9
COC(=O)c1ccc(-c2csc(NC(=O)c3cc(C)no3)n2)cc1	-0.9	-6.1
CC1(C)Cc2c(sc3c2c(=O)n(-c2ccccc2)c2nncn32)CO1	-3.2	18.0
CC(=O)OCC(=O)C1(O)C(C)CC2C3CCC4CC(=O)C=CC4(C)C3C(O)CC21C (stereo unspecified)	-0.6	.
Cc1ccc(-c2c3c(nc4sc(C(N)=O)c(N)c24)CCCC3)o1	-5.3	36.0
CC(=O)c1ccc(NC(=O)CN2CCC(c3nc(-c4ccc(C)cc4)no3)CC2)cc1	-3.2	-6.7
O=C(Nc1ncn[nH]1)c1ccccc1O	-11.0	99.4*!
CCn1nccc1C(=O)N1CCCn2cc(-c3cccc(C#N)c3)nc21	0.4	15.3
COc1cccc(/C=C2\C(=O)NN(c3ccc(C)c(Cl)c3)C2=O)c1OCC#N	-4.0	28.0
COc1ccccc1C=CCN1CCNC(=O)C1CC(=O)O (stereo unspecified)	2.1	0.4
O=C(Nc1c2c(nn1-c1ccc([N+](=O)[O-])cc1)CSC2)c1cccc(C(F)(F)F)c1	5.8	57.0*
COCCCNC(=O)CSc1nc2nc(C)c(Cc3c(F)cccc3Cl)c(C)n2n1	20.6	4.0
O=C(O)C1Nc2c(Cl)cc(Cl)cc2C2C=CCC12 (stereo unspecified)	.	94.5*
COc1ccc(OC)c(NC(=O)c2c(NCc3ccncc3)sc3c2CCC3)c1	-14.9	88.0*
CCOc1ccc(N2COc3cc4c(cc3C2)OCO4)cc1	-14.4	8.0
CCCc1ccc(Oc2c(-c3ccc(O)cc3O)n[nH]c2C)cc1	-3.1	80.0*
CCn1c(-c2cc(NC(=O)C3CC3)n[nH]2)cc2ccc(OC)cc21	-3.7	26.6
SMILES	Pf apPOL block	mHTT-CaM PPI inh
Cc1ccc(-c2nc3ccccc3s2)cc1NC(=O)c1ccc([N+](=O)[O-])o1	0.9	4.4
CCOc1ccc(C(=O)Nc2ccc([N+](=O)[O-])cc2C)cc1Cl	-8.6	-0.4
O=C(Cc1nc(-c2ccccn2)n[nH]1)Nc1ccc(F)cc1F	-16.8	97.3*
COCOCCn1cc(CN2CCS(=O)(=O)N(Cc3ccc(-c4ccc(C)cc4)cc3)C(C)C2=O)nn1 (stereo unspecified)	-19.3	-4.0
Cc1ccc(C2=NN(C(=O)CN(C)C(=O)C(C)C)C(c3ccc(F)cc3)C2)cc1C (stereo unspecified)	2.8	98.5*
COc1ccc([N+](=O)[O-])cc1NCc1ccccc1F	-1.2	-46.5
N#Cc1cnc2ccc(Cl)cc2c1N1CCCC1	-3.3	-5.0
COc1ccccc1CN1C(=O)Cn2cccc2C1C(=O)NC1CCCCC1 (stereo unspecified)	4.9	20.6
CC(=O)Nc1ccccc1NC(=O)Cc1ccc(Cl)cc1	94.8*	-1.3
CN1C(=O)C2CCCCN2c2ccc(C(=O)N3CCN(c4cccc(Cl)c4)CC3)cc21 (stereo unspecified)	1.6	98.7*
Cc1ccccc1OCc1ccc(-c2nc(C#N)c(NCc3cccnc3)o2)o1	-7.8	54.0*
COc1ccc(C(CCN2CCCC(C)C2)c2c(O)cc(OC)cc2OC)cc1 (stereo unspecified)	-1.3	15.3
Cc1ccc(S(=O)(=O)CC(SC#N)c2ccccc2)cc1 (stereo unspecified)	-4.7	-12.0
Cc1ccc(Cl)cc1NC(=O)CC(NCc1ccccn1)C(=O)O (stereo unspecified)	-7.7	100.0*
COc1ccc(OC)c(C2C3=C(CC(C)(C)CC3=O)Nc3ccc4ncccc4c32)c1 (stereo unspecified)	-5.4	52.0*
CC(C)(C)c1ccc(C(=O)N2N=C(c3ccc([N+](=O)[O-])cc3)CC2(O)C(F)(F)F)cc1 (stereo unspecified)	0.9	41.0
O=C1/C(=C/c2ccccc2F)Sc2ccccc21	-5.1	58.0*
O=C(Nc1nc(-c2ccccn2)cs1)c1ccc(N2C(=O)CCC2=O)cc1	-5.8	100.0*
COc1cc(OC)c(OC)cc1CN1CCN(c2ccccc2OC)CC1	-6.3	-1.4
CC(Oc1ccccc1F)C(=O)NCCOc1ccc(-c2ccccn2)nn1 (stereo unspecified)	-9.1	100.3*
Cc1ccc([C@H]2C[C@H](O)[C@@H](n3cc(-c4ccc(F)cc4)nn3)CN2C(=O)C2CCCCC2)cc1	-0.4	73.9*
O=C(COc1ccccc1)N1CCC(CNS(=O)(=O)Cc2ccccc2Cl)CC1	-2.8	3.1
COc1ccc(C2=CC(c3cc(OC)c(OC)c(OC)c3)n3ncnc3N2)cc1 (stereo unspecified)	-1.9	11.0
CC(C)C1C(=O)N(Cc2cn(Cc3ccco3)nn2)CCS(=O)(=O)N1Cc1ccc(-c2ccc(F)cc2)cc1 (stereo unspecified)	-4.7	69.4*
C=CCn1cnc2c1c(=O)n(Cc1ccccc1)c(=O)n2-c1ccccc1	-6.4	0.8
SMILES	Pf apPOL block	mHTT-CaM PPI inh
Cc1ccc(C2=NNC3(S2)C(=O)Nc2ccccc23)cc1 (stereo unspecified)	1.4	99.0*
N#Cc1nc(COc2ccccc2Cl)oc1NCc1cccnc1	-1.4	23.0
Fc1ccc(CN2CCc3nc(Nc4ccc5c(c4)OCCO5)ncc3C2)c(F)c1	-2.9	58.2*
Fc1ccc(CN2CCc3nc(Nc4ccc5c(c4)OCCO5)ncc3C2)cc1F	-3.3	52.9*
O=C(NCCN1CCOCC1)c1ccc(CS(=O)(=O)Cc2ccc(Cl)cc2)o1	-12.2	-6.0
Cc1ccc(O)c(NC(=O)CCc2ccccc2)c1	-11.7	-2.3
COc1ccc(C(=O)C=Cc2ccccc2Cl)c(O)c1	-12.4	2.9
CC(C)C1N=C(c2ccc3c(c2)OCO3)CC(c2cc(Br)ccc2O)N1 (stereo unspecified)	-2.9	31.0
c1ccc(CNc2nc(-c3ccccn3)cs2)cc1	-2.0	100.2*
CN1CCN(C(=N)C(C#N)=Cc2[nH]c3ccccc3c2O)CC1	1.2	24.0
CN1C(=O)C(O)(CC(=O)c2ccccn2)c2cc(Br)ccc21 (stereo unspecified)	-5.7	2.4
COc1ccc(CCNC(=O)c2ccc3[nH]c4c(c3c2)CN(C(C)=O)CC4)cc1OC	-7.6	46.4
CCCc1nc(-c2c(C)cc(C)nc2NC(=O)c2ccc(F)cc2Cl)no1	-2.9	1.4
O=C(Nc1ccc(Cl)c(-c2nc3ccccc3[nH]2)c1)c1ccc(Br)o1	-0.8	15.0
Cc1cc(=O)n(C(NC(=O)c2ccccc2)C(=O)c2ccccc2)cn1 (stereo unspecified)	-1.7	-3.0
